From PubChem BioAssay
An excerpt weighted towards active compounds, which were near 6.5% of everything screened.
VACV Venus inh: vaccinia inhibition (Venus reporter) | Vaccinia virus Venus reporter expression, fluorescence | Potency, µM (top dose mostly 36.5 µM), without a hit: at the highest dose activity change, negative = inhibition, most hits filed as inhibitors | hit rate 0.46% among 330,000; calls by dose curve; tested in A549 cells; further: potency means the concentration at half of the fitted maximal effect; nearly all actives have a fitted effect of over 30% in size
FMDV antiviral: blocks foot and mouth disease virus. FMDV antiviral cell-based qHTS. Potency, µM (doses to about 57.9 µM), for the others: at the highest dose activity change, negative = inhibition, actives largely listed as inhibitors. hit rate 1.2% among 410,000; calls by dose curve; tested in HEK293T cells; further: read-out not given here; potency means the concentration at half of the fitted maximal effect; nearly all actives have a fitted effect of over 45% in size
HCMV antiviral: blocks human cytomegalovirus replication. activity change, negative = inhibition, % at 57.5 µM. HFF cells, HCMV-luciferase reporter, 72 h; active compounds read low. hit rate 4.5% among 410,000. AID 1259415; in the data active means activity change below about -60%; inconclusive means no clear call, values can overlap the other calls; inactive means above about -39%
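Compounds were evaluated in HFFs infected with an HCMV luciferase reporter virus (MOI 1 PFU/cell). Luciferase in lysates collected 72 h post infection served as the replication measure.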
Marburg entry inh: blocks Marburg virus binding to or entry into cells. Marburg virus pseudotyped entry inhibition, cell reporter. Potency, µM (titrated, usually from 37.8 µM), inactives show at the top dose activity change, negative = inhibition, hits mostly inhibitors. hit rate 1.8% among 300,000. AID 540276; calls by dose curve; tested in HEK293 cells; further: potency means the concentration at half of the fitted maximal effect
VACV mCherry inh: vaccinia inhibition (mCherry reporter); Potency, µM (doses to about 36.5 µM), for inactives: at the highest dose activity change, negative = inhibition, usual class: inhibitors; hit rate 0.63% among 310,000; Vaccinia virus mCherry reporter infection, fluorescence; AID 720579; calls by dose curve; tested in A549 cells; further: potency means the concentration at half of the fitted maximal effect; nearly all actives have a fitted effect of over 35% in size
Lassa entry inh: blocks Lassa virus binding to or entry into cells; Lassa virus pseudotype entry inhibition, cell reporter; Potency, µM (series often up to 37.9 µM), for inactives: at the highest dose activity change, negative = inhibition, most hits filed as inhibitors; hit rate 1.2% among 300,000; AID 540256; calls by dose curve; tested in HEK293 cells; further: potency means the concentration at half of the fitted maximal effect; nearly all actives have a fitted effect of over 50% in size
Starred values were filed as active, the others as inactive; ! = a repeat was not active; [ ] = another dose, or the depositor's remark. On the % scale 0 is the no-effect control and ±100 the full control effect.

What do the screens show for `NC(=O)c1sc(-n2cnc3ccccc32)cc1OCc1ccccc1Br`?
Lassa entry inh: 8.9µM*

What do the screens show for `COc1ccccc1N1CCN(C(=O)CN2C(=O)COc3ccc(S(=O)(=O)N4CCC(C)CC4)cc32)CC1`?
VACV Venus inh: -3%; FMDV antiviral: -14%; HCMV antiviral: 16; Marburg entry inh: -1%[46.1 µM]; VACV mCherry inh: -10%; Lassa entry inh: 15%[46.1 µM]

How did CC(=O)c1ccc(N2CCN(S(=O)(=O)c3ccc(-c4cc(C(F)(F)F)on4)s3)CC2)cc1 do in these assays?
VACV Venus inh: -13%; FMDV antiviral: -18%; HCMV antiviral: -16; VACV mCherry inh: -14%; Lassa entry inh: 5%[46.1 µM]

How did CCOC(=O)c1c(C)[nH]c(C(=O)Nc2ccc(NC(C)=O)cc2)c1C do in these assays?
FMDV antiviral: -17%; HCMV antiviral: -65*; Marburg entry inh: inconclusive; Lassa entry inh: -3%

How did CNC(=O)c1cc(C(=O)c2ccc(Cl)cc2)c[nH]1 do in these assays?
VACV Venus inh: -15%; FMDV antiviral: 15%; HCMV antiviral: 85; Marburg entry inh: 21%[46.1 µM]; VACV mCherry inh: inactive; Lassa entry inh: 11%[46.1 µM]

Results for CC(C)CC(NC(=O)CCCNC(=O)CCC(=O)OC1O[C@H]2OC3(C)CC[C@H]4[C@H](C)CCC(C1C)C24OO3)C(=O)O (some centres not stated) ?
VACV Venus inh: 1%; FMDV antiviral: 8%; HCMV antiviral: -63*; Marburg entry inh: inconclusive; VACV mCherry inh: -18%; Lassa entry inh: inconclusive

How did Nc1ccccc1C(=O)OCC(=O)N1CCc2ccccc21 do in these assays?
VACV Venus inh: -4%; FMDV antiviral: 50%; HCMV antiviral: 13; Marburg entry inh: inconclusive; VACV mCherry inh: -12%; Lassa entry inh: 1%

Results for O=C(Nc1cccn2ncnc12)C(F)(F)F ?
VACV Venus inh: 1%; FMDV antiviral: -17%; HCMV antiviral: -15; Marburg entry inh: inconclusive; VACV mCherry inh: inactive; Lassa entry inh: -1%

How did COc1cccc(CNc2nc3cc(-c4ccccc4)sc3c(=O)n2C)c1 do in these assays?
VACV Venus inh: -20%; FMDV antiviral: 0%; HCMV antiviral: -65*; VACV mCherry inh: inactive

How did CCSc1ncc(Cl)c(C(=O)Nc2sc3c(c2C(=O)OC)CCCC3)n1 do in these assays?
VACV Venus inh: 5%; VACV mCherry inh: 26%

Results for COc1ccc2[nH]c(=O)c(CN(Cc3cccs3)S(=O)(=O)c3cccc4nsnc34)cc2c1 ?
FMDV antiviral: -18%; HCMV antiviral: inconclusive; Marburg entry inh: 16µM*!; Lassa entry inh: inconclusive

How did NS(=O)(=O)c1cccc(NC(=O)c2cc(=O)c3ccccc3o2)c1 do in these assays?
VACV Venus inh: -8%; FMDV antiviral: 24%; HCMV antiviral: 7; Marburg entry inh: -7%[46.1 µM]; VACV mCherry inh: -10%; Lassa entry inh: 4%[46.1 µM]

Results for CCc1nn(CC(=O)Nc2ccc(N(CC)CC)cc2C)c(=O)c2cc3sccc3n12 ?
VACV Venus inh: -13%; FMDV antiviral: -14%; HCMV antiviral: 3; Marburg entry inh: 11%[46.1 µM]; VACV mCherry inh: -7%

What do the screens show for `CCc1nn2cc(C(=O)c3cc(Cl)ccc3O)cnc2c1-c1ccc(F)cc1`?
VACV Venus inh: -6%; FMDV antiviral: inconclusive; HCMV antiviral: -70*; Marburg entry inh: -2%; VACV mCherry inh: -14%; Lassa entry inh: inconclusive

How did CNc1nc(-c2ccccc2C)nc2ccccc12 do in these assays?
FMDV antiviral: -5%

How did COc1ccc(CCNC(=O)CCCn2nc(C)c3sc4ccccc4c3c2=O)cc1OC do in these assays?
VACV Venus inh: 4%; FMDV antiviral: -26%; HCMV antiviral: -13; Marburg entry inh: inconclusive; VACV mCherry inh: -13%; Lassa entry inh: -27%[46.1 µM]

What do the screens show for `COc1cccc(/C=N/Nc2ncnc(Cl)c2N)c1O`?
VACV Venus inh: 5µM*; FMDV antiviral: -10%; HCMV antiviral: -97*; Marburg entry inh: 2.5µM*; VACV mCherry inh: 3.5µM*; Lassa entry inh: 3.7µM*

How did Cc1ccc(-c2nc3ccccn3c2Nc2ccccc2C)o1 do in these assays?
VACV Venus inh: -18%; VACV mCherry inh: inactive

How did CCn1ccnc1CN(C)Cc1cn(C)nc1-c1ccccc1F do in these assays?
VACV Venus inh: -8%; FMDV antiviral: -16%; HCMV antiviral: inconclusive; Marburg entry inh: -17%[46.1 µM]; VACV mCherry inh: -10%; Lassa entry inh: 1%[46.1 µM]

Results for CCN(c1cc(C)cc(C)c1)S(=O)(=O)c1nnc(NC(=O)c2ccccc2C)s1 ?
VACV Venus inh: -9%[7.34 µM]; FMDV antiviral: -19%; HCMV antiviral: -35; VACV mCherry inh: -13%[7.34 µM]; Lassa entry inh: inconclusive

Results for COc1cccc(NC(=O)CN(c2cccc(C(F)(F)F)c2)S(C)(=O)=O)c1 ?
FMDV antiviral: -7%; HCMV antiviral: 11; Marburg entry inh: inconclusive; Lassa entry inh: inconclusive

How did OC1(c2ccccc2)CN(c2ccccc2)C2=[N+]1CCS2 (configuration not stated) do in these assays?
VACV Venus inh: -12%; FMDV antiviral: inconclusive; HCMV antiviral: -62*; Marburg entry inh: -18%; VACV mCherry inh: -4%; Lassa entry inh: -5%

What do the screens show for `Cc1ccc(NC(=S)NCc2ccccc2)cc1[N+](=O)[O-]`?
VACV Venus inh: -23%; FMDV antiviral: 19%; HCMV antiviral: -96*; Marburg entry inh: 7.1µM*; VACV mCherry inh: inconclusive; Lassa entry inh: 16µM*

What do the screens show for `CC1C(=O)N(Cc2ccc(F)cc2)c2ccccc2N1C(=O)c1c(F)cccc1F` (configuration not stated)?
FMDV antiviral: 22µM*; HCMV antiviral: -73*

Results for Cc1ccc(NC(=O)c2ccc(CNS(=O)(=O)c3ccc4c(c3)C(C)(C)C(=O)N4C)cc2)cc1F ?
VACV Venus inh: -23%; FMDV antiviral: 25µM*; HCMV antiviral: -32; VACV mCherry inh: inconclusive; Lassa entry inh: -13%[46.1 µM]

How did Nc1ccccc1-[n+]1c(-c2ccccc2)cc(-c2ccccc2)cc1-c1ccccc1 do in these assays?
VACV Venus inh: -17%; FMDV antiviral: inconclusive; HCMV antiviral: inconclusive; Marburg entry inh: 8.9µM*; VACV mCherry inh: -25%; Lassa entry inh: inconclusive

What do the screens show for `CC(C)[C@@H](OCc1ccccc1)[C@H](C)/C=N\OC[C@@H](O)[C@@H]1O[C@@H]2OC(C)(C)O[C@@H]2[C@H]1O`?
Marburg entry inh: -5%[14.2 µM]
